Compound activity: PubChem, National Center for Advancing Translational Sciences (NCATS)
HTT promoter inh: HTT promoter inhibition; HEK293 HTT promoter firefly luciferase reporter, 24 h; Potency, µM (top dose mostly 57.5 µM), inactives show top-dose activity change, negative = inhibition, usual class: inhibitors; 48,000 compounds, 0.93% hits; AID 1508623; also: potency is read from the fitted curve at half-maximal effect; nearly all actives have a fitted effect of over 50% in size
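Luminescence was read after Dual-Glo reagent and a 10 min room-temperature incubation. Values were normalized to vehicle (0% activity) and zero RLU (-100% activity). Reporter HEK293 cells had been exposed to compounds (up to 57.5 uM final) for 24 h.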
NTMT1 inhibitor: NTMT1 methyltransferase inhibition; AID 1645870; Potency, µM (series often up to 114 µM), inactives show at the highest dose activity change, negative = inhibition, hits mostly inhibitors; NTMT1 MTase-Glo SAH luminescence, purified enzyme; 59,000 compounds, 2.5% hits;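 also: potency is read from the fitted curve at half-maximal effect; plate controls were DMSO vehicle for no effect and no enzyme for full effect; nearly all actives have a fitted effect of over 65% in size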
Target sequence (Q9BV86 whole entry, looked up): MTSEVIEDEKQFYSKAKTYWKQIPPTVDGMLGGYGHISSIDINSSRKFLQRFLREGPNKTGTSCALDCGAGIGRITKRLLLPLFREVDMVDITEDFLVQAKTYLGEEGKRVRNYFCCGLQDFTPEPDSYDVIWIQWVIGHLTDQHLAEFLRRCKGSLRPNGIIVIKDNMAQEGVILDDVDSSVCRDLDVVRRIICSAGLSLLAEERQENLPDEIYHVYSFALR
HTT-AS act: activators of huntingtin-antisense promoter activity. HEK293 HTT-AS promoter firefly luciferase reporter, 24 h; response scale: percent change from vehicle, -100% = no light. AID 1508624. Potency, µM (highest dose often 57.5 µM), for the others: at the top dose activity change, positive = activation, most hits filed as activators. 48,000 compounds, 0.24% hits; also: potency is read from the fitted curve at half-maximal effect; nearly all actives have a fitted effect of over 55% in size
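Firefly luciferase signal from promoter-reporter HEK293 cells was scaled between vehicle (0%) and zero RLU (-100%). Compounds were tested at final concentrations of up to 57.5 uM over 24 h at 37 degrees C. PTC124 at 50 uM final served as control inhibitor.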
DRV1 agonist: activates human resolvin D1 receptor GPR32; O75388; CHO-K1 GPR32 beta-arrestin PathHunter luminescence, 90 min; zero percent set by DMSO-only wells; activation, % at 76.9 µM; 48,000 compounds, 2.5% hits;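 active = activation of at least 60% and not above a set upper limit, about 1 call in 100 departs from these limits; inconclusive = activation of 40% to 60%, or above that upper limit; inactive = activation under 40%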; also: 0% is about no effect
Target sequence (O75388 whole entry, looked up): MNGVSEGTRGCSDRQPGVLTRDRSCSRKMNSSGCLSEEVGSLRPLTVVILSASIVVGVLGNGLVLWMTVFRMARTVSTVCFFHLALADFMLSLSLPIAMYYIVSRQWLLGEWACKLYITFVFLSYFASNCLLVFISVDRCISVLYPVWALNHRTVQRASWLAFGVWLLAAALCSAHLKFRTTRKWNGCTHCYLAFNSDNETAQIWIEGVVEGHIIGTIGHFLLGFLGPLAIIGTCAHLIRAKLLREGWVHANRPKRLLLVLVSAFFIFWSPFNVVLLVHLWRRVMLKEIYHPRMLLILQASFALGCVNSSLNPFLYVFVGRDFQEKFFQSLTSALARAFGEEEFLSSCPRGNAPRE
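Engineered CHO-K1 line co-expressing GPR32-ProLink and EA-beta-arrestin. Compound treatment lasted 90 min at 37 °C. Luminescence was recorded after 1 h with substrate at ambient temperature, relative to DMSO basal wells.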
The depositor's hits bear a star; ? = inconclusive; nt = no result given; ! = not active in a repeat; [ ] = remark or other dose. In the library only some 4.6% were active in any assay of this set; here they are far more common. Unless noted, calls follow the shape of the dose curve; as a rule, active = well fitted curve in the direction sought with a large enough effect; inconclusive = small, poorly fitted or top-dose-only effect, or another doubt; inactive = no such curve, though single readings can be large; an effect the other way counts as inactive or inconclusive.

SMILES	HTT promoter inh	NTMT1 inhibitor	HTT-AS act	DRV1 agonist
CSc1ccc(CCNc2ncnc3onc(C)c23)cc1	1µM*	?	-79%	33
C[C@@H]1CCC/C=C/[C@H]2CC(=O)C[C@@H]2[C@@H](O)/C=C/C(=O)O1	nt	-19%[57.5 µM]	nt	nt
Cc1nc2c(-c3ccccc3)c(C)nn2c(C)c1CCC(=O)Nc1ccccc1F	?	9%	-37%	60*
COCCCNC(=O)c1sc2nc(C)c(C(=O)Nc3ccc(C)cc3C)c(-c3ccc(Br)cc3)c2c1N	?	-10%	-18%	-1
Cn1cnc(S(=O)(=O)N2CCC(C(=O)N3CCN(c4cccc(C(F)(F)F)c4)CC3)CC2)c1	-16%	-5%	-6%	-6
CCNC(=O)Nc1ccc(-c2nc3c(c(N4CCOCC4C)n2)CCN(C2COC2)C3)cc1 (stereo not given)	nt	7%[57.5 µM]	nt	nt
O=C(NCc1cccnc1)C(=O)NCC(c1cccnc1)N1CCN(c2ccc(F)cc2)CC1 (stereo not given)	?	0%	-15%	5
CN1CCCN(C(=O)c2cccc(-c3ccc(C=C4C(=O)Nc5ccc(Cl)cc54)o3)c2)CC1	?	7.1µM*	-23%	nt
CCc1ccccc1-n1nnc(-c2nsc(NC(=O)c3ccc(C)c(C)c3)n2)c1C	?	14%	-67%	72*
COc1ccc(-c2nc3ccc(NS(=O)(=O)c4ccc(Cl)cc4)cc3o2)cc1	-20%	?	-13%	79*
CC1(C)CC[C@]2(C(=O)O[C@@H]3O[C@H](CO[C@@H]4O[C@H](CO)[C@@H](O)[C@H](O)[C@H]4O[C@@H]4O[C@H](CO)[C@@H](O)[C@H](O)[C@H]4O)[C@@H](O)[C@H](O[C@@H]4O[C@H](CO)[C@@H](O)[C@H](O)[C@H]4O)[C@H]3O)CC[C@]3(C)C(=CCC4[C@@]5(C)CC[C@@H](O)[C@@](C)(C(=O)O[C@@H]6O[C@H](CO)[C@@H](O)[C@H](O)[C@H]6O)C5CC[C@]43C)[C@@H]2C1 (stereo not given in full)	nt	4%[6.45 µM]	nt	nt
CCn1c(=O)cc(OCC(=O)N2CCN(c3ccc(F)cc3)CC2)c2ccccc21	-6%	-7%	-18%	29
COC(=O)c1ccc(CNC(=O)c2nc(Cn3nc(C)c(Br)c3C)no2)cc1	-12%	28%	-17%	10
Cc1cc(Nc2cccc(C(F)(F)F)c2)ncn1	-15%	-18%	-11%	5
CC(=O)Nc1sc2c(c1-c1ccccc1)CCN(C(=O)OC(C)(C)C)C2	nt	-12%	nt	nt
CCc1ccc(N=C2NC(=O)CC(C(=O)Nc3ccc(OC)cc3)S2)cc1 (stereo not given)	-6%[11.5 µM]	-20%	16%[11.5 µM]	92*
Cc1cn([C@H]2C[C@H](N[S+](=O)([O-])Cc3cc(Cl)cc(Cl)c3)[C@@H](CO)O2)c(=O)[nH]c1=O	nt	79µM*	nt	nt
Cc1cc(C)cc(NC(=O)CSc2oc(-c3ccco3)nc2S(=O)(=O)c2ccc(Cl)cc2)c1	?	-2%	-60%	0
Cc1ccc(NC(=O)CSc2nccn2Cc2ccco2)cc1Cl	30%	-25%	13µM*	-5
CCCOc1ccc(CC2C(=O)Nc3ccc(Br)cc32)cc1 (stereo not given)	-22%	-9%	-17%	78*
CC(C)NCC(O)COc1cccc2ccccc12 (stereo not given)	nt	nt	nt	1
COc1ccc(Nc2oc(-c3ccc(COc4ccccc4)o3)nc2C#N)cc1	-9%	13%	-1%	?
O=C(Nc1nc2nc(-c3ccccc3)cc(=O)n2[nH]1)c1ccc(Cl)cc1	-12%	50µM*	-15%	7
CCOc1ccc(S(=O)(=O)Nc2ccc3oc(C)c(C(=O)OC(C)C)c3c2)cc1	?	7%	-7%	87*
CCc1ccccc1NC(=O)CSc1nnc(COc2ccccc2Cl)o1	?	6%	-3%	69*
SMILES	HTT promoter inh	NTMT1 inhibitor	HTT-AS act	DRV1 agonist
O=C1CCCC2=C1C(c1[nH]ncc1Cl)NC(=NCc1ccccc1)N2 (stereo not given)	nt	-1%	nt	nt
Cc1ccc(NS(=O)(=O)c2ccc3c(c2)CCC(=O)N3C)cc1Cl	nt	-4%	nt	nt
Cc1ccc(S(=O)(=O)Nc2cnccc2C(=O)Nc2nc(-c3ccccc3F)cs2)cc1	nt	-19%	nt	nt
Cc1cccc(NC(=O)Cn2cc(C(=O)c3ccco3)c3ccccc32)c1C	?	79µM*	-36%	11
Cc1ccc(NC(=O)Cc2ccc(-n3c(C)nc4cccnc43)cc2)c(Cl)c1	8.9µM*	-2%	-41%	34
O=C(NCCc1ccccc1)C(=O)NCC(c1cccnc1)N1CCN(c2ccc(F)cc2)CC1 (stereo not given)	14µM*	-4%	-49%	8
CC(=O)N1CCCc2cc(S(=O)(=O)N3CCC(C(=O)Nc4c(C)cccc4C)CC3)ccc21	20µM*	16%	-47%	-3
Cc1cccc(N2CCN(C(=O)c3ccc4nc(N5CCC(C)CC5)sc4c3)CC2)c1C	2.5µM*	-4%	-75%	-1
O=C(Cn1nc2c(cc1=O)CCCC2)NCc1ccccc1	37%	89µM*	?	-5
CC(C)(C)c1ccc(C(=O)Nc2ccc(OCc3cc(=O)n4ccsc4n3)cc2)cc1	-9%	-2%	-6%	87*
Cc1ccc(NC(=O)C2CCN(S(=O)(=O)c3c(C)noc3/C=C/c3ccco3)CC2)cc1C	?	-1%	-24%	-27
CCc1ccccc1NC(=O)c1ccc(Cn2nc(N3CCN(c4ccccc4)CC3)ccc2=O)o1	?	-22%	-42%	63*
CC(C)c1nc2c(cnn2C)c(=O)n1N	nt	-27%[57.5 µM]	nt	nt
Cc1cccc(Nc2nc(-c3ccccc3)nc3ccccc23)c1	-23%	-10%	-30%	110*
CCOc1ccc(NC(=O)Nc2ccc3snnc3c2)cc1	-8%	4%	-4%	87*
Cc1cc(-c2nc3ncccc3o2)ccc1NC(=O)COc1ccc(C(C)(C)C)cc1	10%	18%	17%	20
CNc1oc(-c2ccc(Cl)c(Cl)c2)nc1C#N	nt	1%	nt	nt
CCOC(=O)N1CCC(NC(=O)c2cnn(-c3cccc(Cl)c3C)c2C2CCN(C(=O)OC(C)(C)C)CC2)CC1	7%	6%	0%	9
Cn1nc(-c2ccc(C(F)(F)F)cc2)nc2c(=O)n(C)c(=O)nc1-2	nt	-3%[57.5 µM]	nt	nt
CCc1ccc(Nc2nc(N)nc(CSc3nc4ccccc4s3)n2)cc1	-28%	89µM*	-15%	35
Cc1cccc(CNc2ccnc(-c3cccc(C(F)(F)F)c3)n2)c1	nt	10%	nt	nt
